The whole screen tested about 1,800 compounds, of which about 240 (13%) were called active. No stated cut-off is given here; in the data, active means inhibition above about 40%; inactive means the rest. The list is a sample of the results.
target: NEDD8-conjugating enzyme Ubc12 (Homo sapiens) + NEDD8-activating enzyme E1 regulatory subunit (Homo sapiens) (UniProt P61081+Q13564); assay: blockade of NEDD8 conjugation to cullin – biochemical, TR-FRET, single concentration, confirmation (AID 652217); conditions: TR-FRET cullin neddylation biochemical assay; at 25 µM; hits give high values;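 further: neddylation substrate is the cullin 1 ring ligase complex with SKP2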
Sequence (P61081 whole entry, looked up): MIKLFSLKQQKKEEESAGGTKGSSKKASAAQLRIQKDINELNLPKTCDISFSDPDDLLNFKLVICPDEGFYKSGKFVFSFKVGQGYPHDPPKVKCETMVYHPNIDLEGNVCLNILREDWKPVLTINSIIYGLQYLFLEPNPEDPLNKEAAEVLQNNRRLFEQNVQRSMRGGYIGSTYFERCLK
Sequence (Q13564 whole entry, looked up): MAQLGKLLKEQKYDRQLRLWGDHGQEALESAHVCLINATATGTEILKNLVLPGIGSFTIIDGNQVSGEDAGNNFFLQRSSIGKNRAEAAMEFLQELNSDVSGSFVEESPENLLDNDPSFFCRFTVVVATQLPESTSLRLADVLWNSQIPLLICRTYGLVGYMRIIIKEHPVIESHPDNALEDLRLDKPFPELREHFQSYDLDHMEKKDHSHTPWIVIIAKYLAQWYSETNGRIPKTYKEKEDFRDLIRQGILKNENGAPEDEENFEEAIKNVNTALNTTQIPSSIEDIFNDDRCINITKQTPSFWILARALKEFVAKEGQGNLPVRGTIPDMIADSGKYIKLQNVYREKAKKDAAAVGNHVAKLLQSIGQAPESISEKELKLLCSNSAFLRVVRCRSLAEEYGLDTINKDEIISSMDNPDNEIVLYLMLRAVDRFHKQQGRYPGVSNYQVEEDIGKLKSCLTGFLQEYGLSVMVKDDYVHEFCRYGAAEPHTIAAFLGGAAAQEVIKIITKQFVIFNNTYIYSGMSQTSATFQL

inhibition, inactive:
Cc1nc2sc(C(=O)c3ccccc3)c(N)c2c2c1CCCC2 30.6%
COc1cccc(C2c3[nH]c4ccccc4c3CCN2Cc2cccc(C)n2)c1 (stereo not given) 26.3%
CC(=O)Oc1c(C(=O)c2nnc(C)o2)c(=O)n(Cc2ccccc2)c2ccccc12 38.8%
O=C(c1ccc(Cl)cc1)N1N=C(c2ccccn2)CC1(O)C(F)(F)F (stereo not given) 1.98%
Cc1ccc2cc(C#N)c(NCCNC(=S)NCCCN3CCOCC3)nc2c1 33.7%
COCCCNc1nc2ccccc2nc1NS(=O)(=O)c1ccc(F)cc1 29%
CCOc1ccc2[nH]c(=O)c(CN(Cc3nnnn3CCc3ccccc3)CC3CCCO3)cc2c1 (stereo not given) 12.7%
CCOCCCNC(=O)C(NC(=O)c1ccccc1O)c1ccccc1 (stereo not given) 39.4%
CN(C)c1ccnc2sc(C(=O)c3ccccc3)c(N)c12 33.9%
CCOc1ccc2nc(NCCNC(=O)C(C)(C)C)c(C)cc2c1 34.1%
CC(=O)c1ccc(Nc2nc(C(N)c3ccccc3)cs2)cc1 (stereo not given) 32.9%
Cc1ccc(C)c(NC(=O)NNC(=O)c2ccc3ccccc3c2O)c1 30.6%
O=C(/C=C/c1cn(-c2ccccc2)nc1-c1ccc2c(c1)OCCO2)NCCCN1CCOCC1 33.2%
CC(=O)NNC(=O)c1csc(Cc2c(Cl)sc3ccc(Cl)cc23)n1 -2.26%
COc1ccc(C2c3[nH]c4ccccc4c3CCN2CCCn2cccn2)cc1C (stereo not given) 29.8%
NNC(=O)c1oc2nc(-c3ccccc3)cc(-c3ccco3)c2c1N 14.3%
Cc1noc(C)c1C(=O)OCC(=O)/C=C1\N(C)c2ccccc2C1(C)C 22.3%
CCOc1cc(C(=O)Nc2c(C)ccc3nsnc23)cc(OCC)c1OCC 27.9%
Cc1noc(C)c1COc1ccc2ccc(=O)oc2c1 33.5%
CCOC(=O)c1cnc2nc(SCc3ccccc3Cl)[nH]n2c1=O 20%
Nc1nnnn1CC(=O)N/N=C/c1ccc(-c2cccc(Cl)c2)o1 22.7%
CN(C)c1ccc(/C=N/Nc2cc(N3CCOCC3)nc(N3CCOCC3)n2)cc1 14.8%
COc1cccc(C2CC(c3cccs3)=NN2C(=O)CSC2=NCCS2)c1OC (stereo not given) -80.4%
COc1cc2ccccc2cc1C(=O)Nc1ccncc1 39.2%
O=C(COc1ccccc1Cl)N1N=C(c2cccs2)CC1c1ccco1 (stereo not given) 37.1%
CC(C(=O)NC1CCCCC1)N1C(=O)c2cccc3cccc1c23 (stereo not given) 39.8%
CCN1CCCC1CNc1ncnc2c1[nH]c1ccc(F)cc12 (stereo not given) 31%
O=C(NNC(=S)NC1CC2CCC1C2)c1ccc(Cl)cc1 (stereo not given) 7.17%
Cc1ccc(-n2ncc3c(Nc4cccc(C(=O)O)c4)ncnc32)cc1 35.6%
COc1cccc(/C=C/C(=O)OCC(=O)N2CCCc3ccccc32)c1 38.8%
C=CCn1c(COc2cccc3cccnc23)nnc1SCC(=O)OC 36.7%
C[C@H](O)[C@@H]1C(=O)N2CCc3c([nH]c4ccccc34)[C@@H]2C[C@@H]1N(C)C(=O)Nc1ccc(F)cc1 14.4%
O=C1c2cccc3cccc(c23)N1CN1CCN(c2ccccn2)CC1 28.8%
c1ccc(-c2[nH]ncc2-c2nc3ccccc3[nH]2)cc1 34.5%
COC(=O)C1=CN(C)C=C(C(=O)OC)C1c1ccc(Cl)cc1Cl 20%
COC(=O)C1=CN(Cc2ccc(OC)cc2)C=C(C(=O)OC)C1c1ccc(O)c(OC)c1 33%
O=c1cc(CN2CCCCCCC2)c2c(ccc3ccccc32)o1 14.7%
COc1ccc2oc(C(=O)NCC(Cc3ccccc3)N(C)C)c(C)c2c1 (stereo not given) 39.6%
O=C(N/N=C/c1ccccc1O)C1CCCC1 38.7%
CCOc1ccc2[nH]c(=O)c(CN(Cc3nnnn3Cc3ccccc3)CC3CCCO3)cc2c1 (stereo not given) 15.2%
O=c1c2c(nc3cc(-c4cccc(Cl)c4)[nH]n13)CCCC2 -10.4%
O=C1NC(c2ccncc2)Nc2sc3c(c21)CCCC3 (stereo not given) 39.4%
COc1ccc(Br)cc1/C=N/Nc1ccc(Cl)c(C(=O)O)c1 37.5%
Cc1ccc2occ(/C=N/NC(=O)c3ccccc3C)c(=O)c2c1 24%
CCN(CC)c1ccc(/C=N/Nc2nc(C)cc(=O)[nH]2)cc1 28.2%
O=C(Cn1cc(/C=N/NC(=O)c2cccc(C(F)(F)F)c2)c2ccccc21)Nc1ccc(F)cc1 20.1%

inhibition, active:
N#Cc1ccc(/C=C2\CCn3c2nc2cc(C(=O)O)ccc2c3=O)cc1 54.8%
CC(=O)Nc1nc(C)c(-c2csc(Nc3ccc(S(N)(=O)=O)cc3)n2)s1 79.2%
CCOc1ccc2[nH]c(C(=O)N/N=C/c3cccc(OC)c3OC)cc2c1 44.6%
CCN(/N=C/c1ccc(N(C)C)cc1)c1nc2ccccc2[nH]1 42.9%
CCOc1cc(/C=N/Nc2cc(C)nc3ccc(C)cc23)ccc1O 40.1%
COc1ccc2[nH]c(C(=O)N/N=C/c3cc(OC)c(OC)c(OC)c3)cc2c1 49.6%
COc1ccc(N(CC(=O)N/N=C/c2cccc3c2OCCO3)S(=O)(=O)c2ccc(NC(C)=O)cc2)cc1 42.7%
CC(=O)Nc1cc(-c2ccc(N3CCN(C)CC3)cc2)cn2c(-c3ccc(F)cc3)cnc12 45.5%
COc1cc2cc(C(=O)N/N=C/c3cccc(OC)c3OC)[nH]c2cc1OC 41.9%
C=CCNC(=O)c1ccc2c3n(nc2c1)-c1ccc(C)cc1CO3 47.4%
CS(=O)(=O)c1ccc2nc(NC(=O)c3ccc(Cl)nc3)sc2c1 66%
O=C(O)c1ccc2c(=O)n3c(nc2c1)/C(=C/c1ccc(OC(F)F)cc1OC(F)F)CC3 43.2%
COc1cccc(Cn2cc(/C=N/NC(=O)c3cc(O)cc(O)c3)c3ccccc32)c1 41.7%
CCN(CC)c1ccc(/C=N/NC(=O)CNC(=O)c2cccs2)cc1 54.1%
